# Several values for one entry are separate records, joined by “and”; a condition that tells them apart may be missing. Identical values can stand only once. Inconclusive results are not listed. Some structures have more than one record in an assay (separate samples or runs), and their calls can disagree. Activity calls are given as the source filed them. The calls were made as follows, unless noted: active = hit-call score of the fitted dose curve at least 0.9, where 1 is the maximum; inconclusive = response in the unintended direction; inactive = score below 0.9.
# Tests used:
# [1] = CCTE_Shafer_MEA_dev_LDH: CCTE's Lactate Dehydrogenase Assay for Cytotoxicity in the Neural Network Formation Assay, Shafer Lab (AID 2284068);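 also: exposure for twelve days from plating with re-dosing on DIV 5 and 9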
# Outline: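 Rat cortical primary neurons, MEA culture; dosing day 0–12, full medium plus compound exchange DIV 5, 9. Read-out: LDH enzyme activity, spectrophotometric. DMSO = negative control/baseline; signal loss → cytotoxicity.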
# [2] = CCTE_Shafer_MEA_dev_AB: CCTE's Alamar Blue Assay for Cytotoxicity in the Neural Network Formation Assay, Shafer Lab (AID 2284083);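 also: resazurin reduction fluorescence as viability of cultured neurons; twelve days of exposure from plating with re-dosing on DIV 5 and 9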
# Outline: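 Rat cortical primary cultures, 1.5 x 10^5 cells/well on MEA; continuous compound exposure over 12 days of network development, re-dosed with full medium change DIV 5 and 9. Alamar Blue fluorescence; loss of signal = cytotoxicity vs DMSO baseline.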
# [3] = CCTE_Shafer_MEA_dev_mutual_information_norm: CCTE's Neural Network Formation Assay for Mutual Information Normalization, Shafer Lab (AID 2284091; active = hit-call score of the fitted dose curve at least 0.9, where 1 is the maximum; inactive = score below 0.9;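 as to AC50: mutual information between electrodes summarised as area under curve across four recording days; potency is for a decrease in mutual information relative to DMSO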)
# Outline: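 Primary rat cortical neurons on PEI-coated 48-well MEA plates, 1.5 x 10^5 cells/well, exposed from day 0 through day 12 with re-dosing at DIV 5 and 9. Mutual information between electrodes recorded days 5, 7, 9, 12; trapezoidal AUC, loss-of-signal fit versus DMSO.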
# [4] = CCTE_Shafer_MEA_dev_correlation_coefficient_mean: CCTE's Neural Network Formation Assay for Mean Correlation Coefficient, Shafer Lab (AID 2284093; active = hit-call score of the fitted dose curve at least 0.9, where 1 is the maximum; inactive = score below 0.9;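 as to AC50: well mean pairwise spike train correlation integrated as AUC over recording days 5 to 12; potency fitted for loss of correlation relative to DMSO vehicle wells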)
# Outline: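 Rat cortical cultures, 1.5 x 10^5 cells/well, dosed from day 0 for 12 days. Spontaneous spikes recorded DIV 5/7/9/12; electrode-pair correlation coefficients averaged, AUC taken. Fit in loss direction vs DMSO.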
# [5] = UKN2_HCS_IMR90_neural_migration: University of Konstanz (UKN) Leist Lab Neural Crest Cell Migration Assay in human induced IMR90 Pluripotent Stem Cells (UKN2) (AID 2284204; active = hit-call score of the fitted dose curve at least 0.9, where 1 is the maximum; inactive = score below 0.9); conditions: actives raise or lower the signal
# Outline: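 iPSC-derived IMR90 neural crest cells seeded around stoppers on PLO/laminin/fibronectin; migration started in N2-S medium with EGF/FGF, compounds added after 24 h for 24 h. Migration into cell-free area imaged after calcein-AM/Hoechst staining; bidirectional fit versus DMSO.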
# [6] = IUF_NPC1b_proliferation_BrdU_72hr: Leibniz Research Institute for Environmental Medicine (IUF) 72-hour Neural Progenitor Cell Bromodeoxyuridine (BrdU) Proliferation Assay (NPC1b) (AID 2284207; active = hit-call score of the fitted dose curve at least 0.9, where 1 is the maximum; inactive = score below 0.9)
# Outline: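 BrdU luminescence ELISA quantified DNA synthesis over the last 16 h of a 72 h exposure, fitted against DMSO. Primary hNPC spheres from gestational week 16-19 cortex grown with EGF/FGF at 37C, pH 7.2-7.6.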
# [7] = CCTE_Shafer_MEA_acute_LDH: CCTE's Lactate Dehydrogenase Assay for Cytotoxicity in the Neural Acute Assay, Shafer Lab (AID 2284086);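 also: active means LDH release rises above DMSO vehicle level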
# Outline: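 Released lactate dehydrogenase, read at 490 nm, indicated cytotoxicity after acute 40-min compound treatment of rat cortical neuron networks grown on 48-well MEA plates.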
# [8] = CCTE_Shafer_MEA_acute_AB: CCTE's Alamar Blue Assay for Cytotoxicity in the Neural Acute Assay, Shafer Lab (AID 2284069);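 also: active compounds lower the viability signal compared with DMSO wells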
# Outline: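 Read-out: resazurin fluorescence (ex 544, em 590 nm) after CTB reagent at 1:6 dilution in fresh media. Cells: primary rat cortical neuron networks, DIV 13 or 15, chemically exposed on MEA plates; DMSO as negative control/baseline.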
# [9] = UKN5_HCS_SBAD2_neurite_outgrowth: University of Konstanz (UKN) Leist Lab Neurite Outgrowth Assay in human iPSC-derived immature Dorsal Root Ganglia Neurons (UKN5) (AID 2284070; active = hit-call score of the fitted dose curve at least 0.9, where 1 is the maximum; inactive = score below 0.9); conditions: actives raise or lower the signal
# Outline: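 SBAD2 neurons, 24 h compound treatment, calcein-AM neurite area via HCS imaging; DMSO baseline, gain or loss of signal.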
# [10] = UKN4_HCS_LUHMES_neurite_outgrowth: University of Konstanz (UKN) Leist Lab Neurite Outgrowth Assay in human LUHMES cells (UKN4) (AID 2284206; active = hit-call score of the fitted dose curve at least 0.9, where 1 is the maximum; inactive = score below 0.9); conditions: actives raise or lower the signal
# Outline: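 2-day-differentiated LUHMES, 24 h cpd exposure, live calcein-AM + H-33342 stain, HCS fluorescence imaging of neurite area; DMSO = baseline, bidirectional fit.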
smiles,measurement,setting,value
COP(=O)(OC)O/C(=C\Cl)c1cc(Cl)c(Cl)cc1Cl,AC50,[1],50 µM (active) and 51.5 µM (active)
same,AC50,[2],50 µM (active)
same,outcome,[2],inactive
same,outcome,[3],inactive
same,outcome,[4],inactive
same,outcome,[5],inactive
same,AC50,[6],51.5 µM (active)
O=C(O)C(Cl)(Cl)Cl,outcome,[7],inactive
C[C@]12CCC(=O)C[C@@H]1CC[C@@H]1[C@@H]2CC[C@]2(C)[C@@H](O)CC[C@@H]12,outcome,[8],inactive
same,outcome,[7],inactive
CC(C)(C)c1cc(O)ccc1O,AC50,[1],15 µM (active)
same,outcome,[8],inactive
same,AC50,[2],15.2 µM (active)
same,outcome,[7],inactive
same,AC50,[3],2.1 µM (active)
same,AC50,[4],6.2 µM (active)
ClC1(Cl)C2(Cl)C3(Cl)C4(Cl)C(Cl)(Cl)C5(Cl)C3(Cl)C1(Cl)C5(Cl)C24Cl (configuration not stated),AC50,[1],1.92 µM (active)
same,outcome,[8],inactive
same,AC50,[2],2.83 µM (active)
same,AC50,[3],2.05 µM (active)
same,AC50,[4],2.41 µM (active)
CCN1CCC2(CC1)COc1cc3c(cc12)N(C(=O)c1ccc(-c2ccc(-c4nnc(C)o4)cc2C)cc1)CC3,AC50,[8],17.2 µM (active)
COC(=O)Cc1ccccc1,outcome,[8],inactive
same,outcome,[7],inactive
CCOP(=S)(OCC)SCSP(=S)(OCC)OCC,outcome,[8],inactive
CCC(=O)C(CC(C)N(C)C)(c1ccccc1)c1ccccc1 (configuration not stated),AC50,[1],7.25 µM (active)
same,outcome,[8],inactive
same,outcome,[2],inactive
same,AC50,[3],6.23 µM (active)
same,AC50,[4],7.25 µM (active)
Cn1sc(Cl)cc1=O,AC50,[1],4.61 µM (active)
same,AC50,[2],5.49 µM (active)
same,AC50,[3],3.45 µM (active)
same,AC50,[4],4.5 µM (active)
CCCCCCCCc1ccc(O)cc1,outcome,[8],inactive
same,outcome,[7],inactive
CC(C)(c1ccccc1)c1ccc(O)c(C(C)(C)c2ccccc2)c1,outcome,[8],inactive
same,outcome,[7],inactive
C=C(C)C(=O)[O][Sn]([CH2]CCC)([CH2]CCC)[CH2]CCC,AC50,[1],1.98 µM (active)
same,AC50,[8],4.69 µM (active)
same,AC50,[9],0.127 µM (active)
same,AC50,[2],0.0915 µM (active)
same,outcome,[7],inactive
same,AC50,[3],0.0123 µM (active)
same,AC50,[4],0.0288 µM (active)
same,AC50,[5],0.168 µM (active)
same,AC50,[10],0.0977 µM (active)
O=C(O)C(F)(F)C(F)(F)C(F)(F)C(F)(F)C(F)(F)C(F)(F)C(F)(F)C(F)(F)C(F)(F)C(F)(F)F,outcome,[1],inactive
same,outcome,[8],inactive
same,outcome,[7],inactive
same,outcome,[3],inactive
same,outcome,[4],inactive
O=C1C2(Cl)C3(Cl)C4(Cl)C(Cl)(Cl)C5(Cl)C3(Cl)C1(Cl)C5(Cl)C24Cl (configuration not stated),AC50,[1],8.19 µM (active)
same,outcome,[8],inactive
same,AC50,[9],14.6 µM (active)
same,AC50,[2],8.77 µM (active)
same,outcome,[7],inactive
same,AC50,[3],0.125 µM (active)
same,AC50,[4],1.15 µM (active)
same,AC50,[5],2.17 µM (active)
same,AC50,[10],3.44 µM (active)
CC(=O)OC(c1ccccc1)C(Cl)(Cl)Cl (configuration not stated),outcome,[7],inactive
CC(C)(C)CC(C)(C)c1ccc(O)cc1,outcome,[8],inactive
same,outcome,[7],inactive
CC(C)(OO)c1ccccc1,outcome,[8],inactive
same,outcome,[7],inactive
CCOP(=S)(OCC)Oc1nc(Cl)c(Cl)cc1Cl,AC50,[1],13.2 µM (active) and 13.7 µM (active) and 24.3 µM (active)
same,outcome,[9],inactive
same,AC50,[2],18.2 µM (active) and 22.5 µM (active) and 24 µM (active)
same,AC50,[3],23.2 µM (active) and 15 µM (active)
same,outcome,[3],inactive
same,AC50,[4],23.5 µM (active) and 15 µM (active) and 20.4 µM (active)
same,outcome,[5],inactive
same,AC50,[10],218 µM (active)
same,outcome,[6],inactive
O=C(Nc1ccc2[nH]ccc2c1)c1cc2cc(F)ccc2n1Cc1cccc(F)c1,outcome,[8],inactive
same,outcome,[7],inactive
O=C(O)C(F)(F)C(F)(F)C(F)(F)C(F)(F)C(F)(F)C(F)(F)F,outcome,[3],inactive
same,outcome,[4],inactive
CCC(C)(C)c1ccc(O)c(C(C)(C)CC)c1,AC50,[8],35.4 µM (active)
same,outcome,[7],inactive
CC(=O)[O][Hg][c]1ccccc1,AC50,[1],0.0183 µM (active)
same,AC50,[8],20 µM (active)
same,AC50,[2],0.022 µM (active)
same,outcome,[7],inactive
same,AC50,[3],0.0082 µM (active)
same,AC50,[4],0.0159 µM (active)

# From PubChem BioAssay (EPA / NIEHS)
